# Values joined by “and” are separate entries in the source; they are usually repeats but may differ in a detail not shown here. Equal entries are not always repeated. Results filed as inconclusive are left out. A number with no mark means an inactive call. Active and inactive are the calls of the source. Calls follow the shape of the dose curve; as a rule, active = well fitted cell-killing curve with a large enough effect in the repeat runs; inconclusive = weak or mixed curves, or effect the other way; inactive = flat fitted curve, though single readings scatter.
# Test: qHTS RealTime-Glo MT Cell Viability Assay in HEK293 cells - 32 hour (AID 1224868); also: nearly all actives have a fitted effect of over 50% in size; as to activity change, negative = cytotoxic: top concentration of the series differs between compounds
# Details: RealTime-Glo luminescence; series mostly up to 76.8 µM; activity change, negative = cytotoxic: at the top concentration
# Excerpt: National Center for Advancing Translational Sciences [NCATS]
# NIH Chemical Genomics Center [NCGC]
# U.S. Environmental Protection Agency [EPA]
# National Institutes of Environmental Health Sciences [NIEHS]
# National Toxicology Program [NTP]
# U.S. Food and Drug Administration [FDA]
# Measure of cell viability is critical in the cell-base assay. Analysis of cell viability is necessary for the characterization of cell responses to cytotoxic drugs and environmental stress. A RealTime-Glo MT Cell Viability Assay to monitor cell viability in real time of continues cell culture during 40 hours of compound treatment was used to screen Tox21 10K library compounds in Hek293 cells. The RealTime-Glo MT Cell Viability Assay is a nonlytic, homogeneous, bioluminescent method to measure cell viability in real time using a simple, plate-based method. The assay involves adding NanoLuc luciferase and a cell-permeant prosubstrate to cells in culture. Viable cells reduce the proprietary prosubstrate to generate a substrate for NanoLuc luciferase. This substrate diffuses from cells into the surrounding culture medium, where it is rapidly used by the NanoLuc Enzyme to produce a luminescent signal. The signal correlates with the number of viable cells, making the assay well suited for cytotoxicity studies.
# Tox21 Assay Protocol Summary:
# The mixture of Hek293 cell suspension and reagents were dispensed at 600cells/6 ul/well in 1536-well tissue culture treated black solid bottom plates using a Multidrop dispenser. After the assay plates were incubated at a 37 C/5% CO2 incubator for 5 hours, 23 nL of compounds dissolved in DMSO, positive and negative controls was transferred to the assay plate by a pintool work station. The plates were incubated at 37 C for 40 hours. The luminescence intensity were measured at 0h, 8h, 16h, 24h, 32h and 40h time points using ViewLux plate reader during compound treatment.
# % is scaled to controls: 0 for no effect and ±100 for the full control effect; potency is read from the fitted curve at half-maximal effect.
Structure (SMILES),"activity change, negative = cytotoxic",Potency
CC(C)(O)C(=O)c1ccccc1,0.285%,
CCCCC/C=C\CCC=O,2.26%,
CCOC(=O)Nc1ccc(NCc2ccc(F)cc2)nc1N,-1.36% [at 35.3 µM],
CN(C)CCCNCCCN(C)C,3.17%,
CC(=O)Nc1ccc(S(N)(=O)=O)cc1,17.3%,
O=C(O)COc1nn(Cc2ccccc2)c2ccccc12,3.52% [at 35.3 µM],
CCOC(=O)c1c(C)n(C)c2ccc(O)cc12,-23.8% [at 35.3 µM],
O=c1[nH]c(=O)n([C@H]2C[C@H](O)[C@@H](CO)O2)cc1I,5.03% [at 35.3 µM],
COC(=O)CC(C)=O,13.8%,
NC(=O)c1ccc([N+](=O)[O-])cc1,9.98%,
CC(C)NCC(O)c1ccc(NS(C)(=O)=O)cc1 (stereo not given),1.53%,
C=C[Si](OC(=C)C)(OC(=C)C)OC(=C)C,15.4%,
COC(=O)[C@@H](N)Cc1ccc(O)c(O)c1,4.61% [at 35.3 µM],
C/C=C(\C)C#N,-1.12%,
Cc1ccc(Cl)cc1Cl,16.2%,
CCOC(=O)[C@H](CCc1ccccc1)N[C@@H](C)C(=O)N1[C@H](C(=O)O)C[C@@H]2CCC[C@@H]21,8.49% [at 35.3 µM],
c1cnc(N2CCN(Cc3ccc4c(c3)OCO4)CC2)nc1,-9.27% [at 35.3 µM],
CCC(C)S (stereo not given),3.1% [at 2.72 µM],
CC(NC(CCc1ccccc1)C(=O)O)C(=O)N1C(=O)N(C)CC1C(=O)O (stereo not given),0.385% [at 35.3 µM],
CCCCNC(=O)NCCCC,2.48%,

Structure (SMILES),"activity change, negative = cytotoxic",Potency
O=C(c1ccccc1)C1CCCCC1,-10.2%,
O=C(O)CCCc1ccccc1,-1.53% [at 35.3 µM],
CC/C=C\CCOC(C)=O,1.65%,
CC(C)NCCCC1(C(N)=O)c2ccccc2-c2ccccc21,-19.3% [at 35.3 µM],
CCN(CC)CCOCCOC(=O)C1(c2ccccc2)CCCC1,-8.87% [at 35.3 µM],
CCSC(=O)N(CC(C)C)CC(C)C,5.58%,
COCCCOCCCOC,5.54%,
CC(C)(C)c1ccc(O)c(O)c1,,20.2 µM (active) and 13.8 µM (active)
N=C(N)c1ccc2cc(OC(=O)c3ccc(N=C(N)N)cc3)ccc2c1,0.331% [at 35.3 µM],
C[N+](C)(C)CCCCCC[N+](C)(C)C,,inactive
Nc1c2c(nc3ccccc13)CCCC2O (stereo not given),14% [at 35.3 µM],
CCCCCOC(=O)CCCCC,5.96%,
C[C@](N)(Cc1ccc(O)cc1)C(=O)O,1.02% [at 6.97 µM],
NS(=O)(=O)c1ccc(C(=O)O)cc1,2.6% [at 35.3 µM],
CC(=O)c1ccccc1O,8.92%,
N=C(N)c1ccccc1,1.36%,
COc1nc(N)nc2c1ncn2[C@@H]1O[C@H](CO)[C@@H](O)[C@@H]1O,12.3% [at 35.3 µM],
Cc1c(NC(C)C)c(=O)n(-c2ccccc2)n1C,0.747% [at 35.3 µM],
COc1c(N2C[C@@H]3CCCN[C@@H]3C2)c(F)cc2c(=O)c(C(=O)O)cn(C3CC3)c12,-1.47% [at 35.3 µM],
CN1C(=O)N(C)C(O)C1O (stereo not given),-2.23%,
